29 compounds from ChEMBL document CHEMBL2218924, “A broad activity screen in support of a chemogenomic map for kinase signalling research and drug discovery” (Biochem J, 2013) can be followed below.

Serine/threonine-protein kinase SIK1 (Homo sapiens), sequence (P57059 whole entry): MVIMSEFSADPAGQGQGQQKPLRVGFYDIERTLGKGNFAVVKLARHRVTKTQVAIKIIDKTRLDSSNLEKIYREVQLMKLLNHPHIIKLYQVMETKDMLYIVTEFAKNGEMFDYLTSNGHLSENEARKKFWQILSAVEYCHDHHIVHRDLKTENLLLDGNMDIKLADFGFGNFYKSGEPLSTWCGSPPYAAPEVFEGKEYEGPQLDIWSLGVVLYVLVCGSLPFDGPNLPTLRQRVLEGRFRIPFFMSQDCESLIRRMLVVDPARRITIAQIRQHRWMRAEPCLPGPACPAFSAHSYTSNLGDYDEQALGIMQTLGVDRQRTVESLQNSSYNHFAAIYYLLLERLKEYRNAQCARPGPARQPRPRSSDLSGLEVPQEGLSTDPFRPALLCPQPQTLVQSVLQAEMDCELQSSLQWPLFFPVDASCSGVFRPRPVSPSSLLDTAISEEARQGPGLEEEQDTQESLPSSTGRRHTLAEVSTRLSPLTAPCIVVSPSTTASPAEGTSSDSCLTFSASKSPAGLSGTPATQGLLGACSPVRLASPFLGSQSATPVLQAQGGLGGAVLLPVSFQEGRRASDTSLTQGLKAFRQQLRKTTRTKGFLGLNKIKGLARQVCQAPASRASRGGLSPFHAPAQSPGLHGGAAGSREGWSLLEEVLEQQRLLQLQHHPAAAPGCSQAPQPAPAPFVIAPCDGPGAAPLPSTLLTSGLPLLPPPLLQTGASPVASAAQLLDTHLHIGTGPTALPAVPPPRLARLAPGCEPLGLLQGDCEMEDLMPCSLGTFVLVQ
SRSF protein kinase 1 (Homo sapiens), sequence (Q96SB4 whole entry): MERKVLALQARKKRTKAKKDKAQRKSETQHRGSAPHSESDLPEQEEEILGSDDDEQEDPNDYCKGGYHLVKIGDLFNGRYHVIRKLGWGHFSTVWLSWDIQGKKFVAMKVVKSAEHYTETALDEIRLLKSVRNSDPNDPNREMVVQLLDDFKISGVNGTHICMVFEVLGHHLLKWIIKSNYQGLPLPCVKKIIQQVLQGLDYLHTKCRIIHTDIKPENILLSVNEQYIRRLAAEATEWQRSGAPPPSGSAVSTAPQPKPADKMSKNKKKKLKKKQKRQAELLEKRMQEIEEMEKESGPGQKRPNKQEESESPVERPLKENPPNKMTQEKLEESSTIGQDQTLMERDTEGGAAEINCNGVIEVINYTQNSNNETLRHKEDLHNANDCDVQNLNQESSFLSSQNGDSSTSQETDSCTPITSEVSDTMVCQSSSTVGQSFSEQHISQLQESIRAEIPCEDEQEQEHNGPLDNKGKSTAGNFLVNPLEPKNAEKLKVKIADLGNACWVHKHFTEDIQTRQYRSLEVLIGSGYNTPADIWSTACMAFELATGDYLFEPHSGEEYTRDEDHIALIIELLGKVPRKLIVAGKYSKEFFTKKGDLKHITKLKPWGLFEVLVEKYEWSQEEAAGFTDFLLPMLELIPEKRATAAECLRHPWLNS

The first test concerns the target Serine/threonine-protein kinase SIK1 (Homo sapiens) (UniProt P57059). Particulars: at 10 µM.
On to `COc1ccc(COc2ccc(Cc3cnc(N)nc3N)cc2OC)cc1`, for which the residual activity came to 111%.
With `O=C1C(Cl)=C(N2C(=O)CCC2=O)C(=O)c2ccccc21`, the residual activity was 98%.
Same read-out and setting: with `COc1ccc(-c2cnc3c(-c4ccsc4)cnn3c2)cc1` the figure was 2%; with `O=C1NC(=O)C(c2cn(CCCn3ccnc3)c3ccccc23)=C1Nc1ccccc1`, 36%.
In the case of `Cn1c2ccccc2c2c3c(c4c5ccccc5n(CCC#N)c4c21)CNC3=O`, the residual activity was 24%.
Turning to `O=C(Nc1nc2ccccc2n1CCN1CCOCC1)c1cccc([N+](=O)[O-])c1`, the residual activity came to 73%.
As to `O=C1Cc2c([nH]c3ccc(Br)cc23)-c2ccccc2N1`, the residual activity came out at 36%.
Still for that read-out and setting: next, `Oc1cccc(-c2nc(N3CCOCC3)c3oc4ncccc4c3n2)c1`: -1%; `NCCNc1ncc(C(N)=O)c(Nc2cccc(C(F)(F)F)c2)n1`: 20%.
On the same count and under the same terms, with `O=C1NC(=O)C(c2cn(CCCO)c3ncccc23)=C1c1cnccn1` the figure was 84%; with `Nc1nccc(-c2c(-c3ccc(F)cc3)ncn2C2CCNCC2)n1`, 54%; with `O=C(c1ccccc1)c1ccc(N2CCOCC2)cc1O`, 95%.
The same measure, in the same setting: with `CC(C)[C@H](CO)Nc1nc(Nc2cc(N)cc(Cl)c2)c2ncn(C(C)C)c2n1` the figure was 18%.
Turning to `Nc1ncnc2c1cnn2-c1ccccc1`, the residual activity is 138%.
Turning to `c1ccc(-c2cnc(Nc3ccc(OCCN4CCCC4)cc3)s2)cc1`, the residual activity worked out at 10%.
Still for that read-out and setting: next, `N#C/C(=C1/Nc2ccccc2S1)c1ccnc(NCCc2cccnc2)n1`: 78%.

The next test addresses SRSF protein kinase 1 (Homo sapiens) (UniProt Q96SB4). The following applies: at 1 µM.
With `COc1cc2ncnc(Nc3cccc(Cl)c3)c2cc1OC`, the residual activity came out at 101%.
On the same count and under the same terms, next, `COc1cc2nccc(Oc3ccc(NC(=O)Nc4cc(C)on4)c(Cl)c3)c2cc1OC`: 98%; `Cc1cc(C)c(/C=C2\C(=O)Nc3ccccc32)[nH]1`: 104%; `CN(C)S(=O)(=O)c1ccc2c(c1)/C(=C/c1cc3c([nH]1)CCCC3)C(=O)N2`: 20%.

For the next test the target is unchanged. Particulars: at 10 µM.
Consider `COc1cc2ncnc(Nc3cccc(Cl)c3)c2cc1OC`, for which the residual activity is 108%.
In the case of `Fc1ccc(-c2nc3n(c2-c2ccncc2)CCS3)cc1`, the residual activity is 93%.
On the same count and under the same terms, next, `O=C(NC(NC(=S)Nc1ccc(F)c([N+](=O)[O-])c1)C(Cl)(Cl)Cl)C(c1ccccc1)c1ccccc1` (stereo unspecified): 92%; `CN(C)S(=O)(=O)c1ccc2c(c1)/C(=C/c1cc3c([nH]1)CCCC3)C(=O)N2`: 8%.

The target in the next test is SRSF protein kinase 2 (Homo sapiens) (UniProt P78362). Particulars: at 1 µM.
SRSF protein kinase 2 (Homo sapiens), sequence (P78362 whole entry, looked up): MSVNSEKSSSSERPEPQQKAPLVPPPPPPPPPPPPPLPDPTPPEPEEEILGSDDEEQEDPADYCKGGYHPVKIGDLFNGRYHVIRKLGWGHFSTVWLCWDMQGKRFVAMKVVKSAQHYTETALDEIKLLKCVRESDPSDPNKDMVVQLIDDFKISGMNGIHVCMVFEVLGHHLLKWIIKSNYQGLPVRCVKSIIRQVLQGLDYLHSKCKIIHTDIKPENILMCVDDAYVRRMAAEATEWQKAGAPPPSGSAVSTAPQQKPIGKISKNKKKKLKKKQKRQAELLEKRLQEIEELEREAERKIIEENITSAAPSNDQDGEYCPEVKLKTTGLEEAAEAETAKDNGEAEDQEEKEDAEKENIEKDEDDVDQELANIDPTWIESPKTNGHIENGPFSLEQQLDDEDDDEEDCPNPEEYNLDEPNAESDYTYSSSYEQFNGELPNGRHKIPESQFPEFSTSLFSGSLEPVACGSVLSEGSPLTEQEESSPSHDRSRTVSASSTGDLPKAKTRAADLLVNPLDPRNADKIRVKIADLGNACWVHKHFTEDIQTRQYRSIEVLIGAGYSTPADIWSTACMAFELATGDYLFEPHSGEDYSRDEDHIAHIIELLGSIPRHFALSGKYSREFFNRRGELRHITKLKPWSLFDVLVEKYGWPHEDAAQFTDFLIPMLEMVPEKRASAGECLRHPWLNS
Take `COc1cc2ncnc(Nc3cccc(Cl)c3)c2cc1OC`: the residual activity worked out at 104%.
As for `COc1cc2nccc(Oc3ccc(NC(=O)Nc4cc(C)on4)c(Cl)c3)c2cc1OC`, the residual activity amounted to 99%.
As for `NC(=O)c1ccc(-c2nc(-c3ccc4c(c3)OCCO4)c(-c3ccccn3)[nH]2)cc1`, the residual activity came to 91%.
As to `O=C(Nc1nc2ccccc2n1CCN1CCOCC1)c1cccc([N+](=O)[O-])c1`, the residual activity turned out to be 79%.
With `O=C1Nc2ccccc2/C1=C\c1c(Cl)[nH]c2ccccc12`, the residual activity was found to be 100%.
On the same count and under the same terms, next, `O=C(c1ccccc1)c1ccc(N2CCOCC2)cc1O`: 100%; `O=C(CCCc1ccc(-c2ccccc2F)cc1)Nc1ccc(O)cc1`: 106%; `CN(C)S(=O)(=O)c1ccc2c(c1)/C(=C/c1cc3c([nH]1)CCCC3)C(=O)N2`: 34%.

A further test has the same target. The following applies: at 10 µM.
In the case of `CC(C)N(CCC(=O)c1ccc2ccccc2c1)Cc1ccccc1`, the residual activity was found to be 85%.
`O=C1C(Cl)=C(N2C(=O)CCC2=O)C(=O)c2ccccc21`: the residual activity was 88%.
As for `Fc1ccc(-c2nc3n(c2-c2ccncc2)CCS3)cc1`, the residual activity amounted to 79%.
Turning to `NC(=O)c1ccc(-c2nc(-c3ccc4c(c3)OCCO4)c(-c3ccccn3)[nH]2)cc1`, the residual activity was 95%.
Still for that read-out and setting: with `O=C(Nc1nc2ccccc2n1CCN1CCOCC1)c1cccc([N+](=O)[O-])c1` the figure was 74%; with `COc1ccc(CNC(=O)Nc2ncc([N+](=O)[O-])s2)cc1`, 78%.
Same read-out and setting: next, `Nc1nccc(-c2c(-c3ccc(F)cc3)ncn2C2CCNCC2)n1`: 70%; `O=C1Nc2ccccc2/C1=C\c1c(Cl)[nH]c2ccccc12`: 83%.
Regarding `O=C(c1ccccc1)c1ccc(N2CCOCC2)cc1O`, the residual activity turned out to be 94%.
Still for that read-out and setting: next, `O=C(NC(NC(=S)Nc1ccc(F)c([N+](=O)[O-])c1)C(Cl)(Cl)Cl)C(c1ccccc1)c1ccccc1` (stereo unspecified): 98%; `Nc1ncnc2c1cnn2-c1ccccc1`: 97%; `N#Cc1c(NC(=O)c2cccc3ccccc23)sc2c1CCCC2`: 92%.
`O=C(CCCc1ccc(-c2ccccc2F)cc1)Nc1ccc(O)cc1`: the residual activity was found to be 100%.
On the same count and under the same terms, with `CN(C)S(=O)(=O)c1ccc2c(c1)/C(=C/c1cc3c([nH]1)CCCC3)C(=O)N2` the figure was 14%.

The target of a further test is Serine/threonine-protein kinase 33 (Homo sapiens) (UniProt Q9BYT3). The following applies: at 1 µM.
Serine/threonine-protein kinase 33 (Homo sapiens), sequence (Q9BYT3 whole entry, looked up): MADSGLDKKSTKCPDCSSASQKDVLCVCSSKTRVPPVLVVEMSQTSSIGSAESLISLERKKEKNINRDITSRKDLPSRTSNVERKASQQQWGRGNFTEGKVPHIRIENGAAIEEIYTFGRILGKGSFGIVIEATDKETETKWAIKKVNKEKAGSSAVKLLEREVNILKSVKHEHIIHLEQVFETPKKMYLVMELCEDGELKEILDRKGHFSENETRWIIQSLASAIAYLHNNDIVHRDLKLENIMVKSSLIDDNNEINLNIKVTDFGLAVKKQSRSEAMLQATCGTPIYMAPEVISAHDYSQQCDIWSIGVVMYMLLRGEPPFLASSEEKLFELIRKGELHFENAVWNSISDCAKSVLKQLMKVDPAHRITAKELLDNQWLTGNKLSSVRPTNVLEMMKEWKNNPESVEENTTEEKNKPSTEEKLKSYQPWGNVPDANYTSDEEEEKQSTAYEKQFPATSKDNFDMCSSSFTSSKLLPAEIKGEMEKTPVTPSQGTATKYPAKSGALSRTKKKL
On to `CCN1/C(=C/C(C)=O)Sc2ccc(OC)cc21`, for which the residual activity was determined as 82%.
As to `COc1cc2nccc(Oc3ccc(NC(=O)Nc4cc(C)on4)c(Cl)c3)c2cc1OC`, the residual activity came out at 81%.
The same measure, in the same setting: next, `COc1ccc(-c2cnc3c(-c4ccsc4)cnn3c2)cc1`: 95%.
Still for that read-out and setting: next, `O=C1NC(=O)C(c2cn(CCCn3ccnc3)c3ccccc23)=C1Nc1ccccc1`: 75%.
On to `Cn1c2ccccc2c2c3c(c4c5ccccc5n(CCC#N)c4c21)CNC3=O`, for which the residual activity was determined as 6%.
Same read-out and setting: with `O=C(Nc1nc2ccccc2n1CCN1CCOCC1)c1cccc([N+](=O)[O-])c1` the figure was 83%.
On the same count and under the same terms, next, `O=C1Cc2c([nH]c3ccc(Br)cc23)-c2ccccc2N1`: 97%; `Cc1cc(C)c(/C=C2\C(=O)Nc3ccccc32)[nH]1`: 69%; `O=C1Nc2ccccc2/C1=C\c1c(Cl)[nH]c2ccccc12`: 99%.
The same measure, in the same setting: with `O=C(c1ccccc1)c1ccc(N2CCOCC2)cc1O` the figure was 89%.
As to `O=C(NC(NC(=S)Nc1ccc(F)c([N+](=O)[O-])c1)C(Cl)(Cl)Cl)C(c1ccccc1)c1ccccc1` (stereo unspecified), the residual activity was 98%.
The same measure, in the same setting: next, `CC(C)[C@H](CO)Nc1nc(Nc2cc(N)cc(Cl)c2)c2ncn(C(C)C)c2n1`: 96%; `Nc1ncnc2c1cnn2-c1ccccc1`: 97%; `O=C(CCCc1ccc(-c2ccccc2F)cc1)Nc1ccc(O)cc1`: 100%.
Still for that read-out and setting: next, `CN(C)S(=O)(=O)c1ccc2c(c1)/C(=C/c1cc3c([nH]1)CCCC3)C(=O)N2`: 85%.

What is called residual activity is the signal under treatment as a percentage of the control signal.
